Here are results for 40 compounds from PubChem BioAssay (NCI).

Molecules are shown by their SMILES. Compounds without any hit were thinned out: in the full panel of roughly 83,000, 20% have a hit.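 For each line, cells grew in 96-well plates with the test compound present at a single concentration for 48 hours.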 Unmarked numbers belong to inactive results. The source made the active and inactive calls. Where a SMILES comes first, the peptide text is derived from it. [ ]: non-standard residue; d: D form. ξ: configuration not given here. ξD = NC(CC(=O)O)C(=O)O

For this assay, the system named is EKVX NSCLC. Briefly: NCI-60 one-dose screen, 48 h (100 = growth as untreated, 0 = no growth, -100 = all killed). Conditions: 10 µM unless noted. The procedure: Growth inhibition of the EKVX human Non-Small Cell Lung tumor cell line is measured as a screen for anti-cancer activity. Cells are grown in 96 well plates and exposed to the test compound for 48 hours. Compounds are tested at a single concentration, which is 10^-5 M for most compounds. The reported endpoint is percent growth (GI% or GIPRCNT), where numbers from 0 - 100% represent growth inhibition, and numbers from -100% - 0 represent cell death. For example, a value of 40 represents 60% growth inhibition. A value of 0 means no net growth occurred over the course of the experiment. A value of -40 indicates 40% of cells at the beginning of the experiment died by the end of the experiment. A value of -100 means all cells are dead at the end of the experiment.
NCI-60 Human Tumor Cell Lines Screen was performed using the standard one-dose NCI protocol, which is described in more detail at https://dtp.cancer.gov/discovery_development/nci-60/default.htm.
Compounds with GIPRCNT values below 10 were considered active. Activity score was based on GIPRCNT using the following formula: […]
Score is 0 for GIPRCNT values of 100 or above, 50 for GIPRCNT values of 0, and 100 for GIPRCNT values of -100.
In the case of `O=C(c1ccccc1)C(O)C(Br)(CBr)c1ccccc1` (stereo not given), the growth was 108%.

For `COC(=O)c1ccc(=O)c2nc3/c(=C/O)c(O)cc(=O)c3[nH]c12`, the growth is 35.3%.

As to `CCC(C)C(N)C(=O)NC(CC(N)=O)C(=O)NC(CC(C)C)C(=O)NC(CCCCN)C(=O)NC(C)C(=O)NC(CC(C)C)C(=O)NC(C)C(=O)NC(C)C(=O)NC(CC(C)C)C(=O)NC(C)C(=O)NC(CCCCN)C(=O)NC(CCCCN)C(=O)NC(C(=O)NC(CC(C)C)C(N)=O)C(C)CC` (stereo not given), the growth was 91.2%.

Take `N=C(N)Sc1cccc[n+]1[O-]`: the growth was 47.7%.

On to `O=C(O)c1cc2c(s1)C(=O)c1sccc1C2=O`, for which the growth is 101%.

Take `NC(=S)Nc1ccc2c(c1)Cc1ccccc1-2`: the growth is 67.1%.

With `O/N=C1\c2ccccc2-c2ccc(F)cc21`, the growth is 90.4%.

With `COC1CC(C)C(OC)c2cc(O)cc(c2O)NC(=O)/C(C)=C/C=C\C(C)C(OC(N)=O)/C(C)=C\C(C)C1OC` (stereo not given), the growth is 41%.

On to `c1ccc(-c2cccc(-c3ccccn3)n2)nc1`, for which the growth was 15.8%.

Turning to `CCc1cnc2ccccc2c1/C=C/c1ccc(N(C)C)cc1`, the growth was 62.4%.

On to `CN(C)CC(C)(CN(C)C)C(=O)/C=C/c1c(Cl)cccc1Cl`, for which the growth is 5.55% (active).

In the case of `C/C(=N\NC(=S)N1CC2CCC(CC2)C1)c1ccccn1`, the growth is -6.66% (active).

With `CC(C)(C)c1ccc(CCO)cc1`, the growth was 89.6%.

Regarding `CCCCCCCCCCCC[S+](C)CC(=O)[O-]` (stereo not given), the growth was 22.2%.

On to `CCCCCCCCC(=O)OCCCC(CCC(CCC1CCCO1)OC(=O)CCCCCCCC)OC(=O)CCCCCCCC` (stereo not given), for which the growth was 94.1%.

In the case of `CCCN(CCC)C(=O)c1ccc(C)cc1`, the growth is 89.2%.

For `CN(C)CCSC1=Nc2ccc(Cl)cc2C(c2ccccc2Cl)N(C)C1` (stereo not given), the growth was 81%.

For the compound `CN=C(N)N/N=C(\C)c1ccc2c(c1)Cc1ccccc1-2`, the growth is 1.95% (active).

On to `NC(=S)N/N=C\c1nccc2c(C(F)(F)F)cccc12`, for which the growth was 1.87% (active).

For `Oc1ccc(Cl)cc1C(c1cc(Cl)ccc1O)C(Cl)(Cl)Cl`, the growth was 13.7%.

Consider `N#CC(I)CS(=O)(=O)c1ccccc1` (stereo not given), for which the growth was 103%.

In the case of `COc1ccc2c(c1OC)OCC(CN(C)C)C2=O` (stereo not given), the growth is 99.4%.

Regarding `COc1cc(/C=C/c2ccnc3ccccc23)cc(OC)c1OC`, the growth was 55.3%.

As for `CN1CCC(c2ccccc2)(c2ccccc2)C(=O)C1`, the growth is 47.3%.

For `CCOC(=O)C1(C)CCCC1N` (stereo not given), the growth is 108%.

For `Cc1ccccc1N=C(N)Nc1ccccc1C` (tested in a mixture with another compound), the growth was 85.3%.

Regarding `Cc1cccc2c(N)c3ccccc3nc12`, the growth was 1.94% (active).

As for `O=C(NNc1ccccc1)OCc1ccccc1`, the growth is 91%.

Turning to `Nc1nc(-c2ccccc2)nc(N)c1N=O`, the growth was 89.1%.

With `Oc1ccc(Nc2ccc3ccccc3c2)cc1`, the growth was 79%.

For `COC1=CC(=O)c2c(O)c3c(c(O)c2C1=O)CC(C)(O)OC3` (stereo not given), the growth is 23.2%.

Take `Cc1ccc(N2C(=O)C=CC2=O)cc1`: the growth is 116%.

As for `COc1ccc(/C=C2/C(=O)ON=C2C)cc1`, the growth was 109%.

Take `Cc1oc2c(C)c3oc(=O)cc(C)c3cc2c1CCl`: the growth was 68.4%.

In the case of `NCC(=O)NC(CC(=O)O)C(=O)O` (stereo not given) (H-Gly-[ξD]-OH), the growth is 94.7%.

In the case of `Cc1nc([N+](=O)[O-])c(Sc2nncc(-c3ccccc3)n2)n1C`, the growth is 79.7%.

`O=C1/C(=C\c2ccc([N+](=O)[O-])cc2)CS(=O)(=O)C/C1=C/c1ccc([N+](=O)[O-])cc1`: the growth was -63.4% (active).

Regarding `CN1CCC(CN2c3ccccc3Sc3ccccc32)C1` (stereo not given), the growth was 107%.

Take `CC(C)=C1C=C2CC[C@@H]3[C@](C)(CCC[C@@]3(C)C(=O)O)[C@H]2CC1`: the growth was 93.4%.

Take `Cn1c(-c2ccccc2)c(/C=C/C2=[N+](C)c3ccccc3C2(C)C)c2ccccc21`: the growth is 20%.
